Screens from PubChem.
The list is not random: actives were taken first. Their share in the collection is about 19%.
DT40 TDP1 no CPT: qHTS for Inhibitors of human tyrosyl-DNA phosphodiesterase 1 (TDP1): qHTS in cells in absence of CPT; 420,000 compounds, 15% hits; AID 686978, 2013; DT40 Tdp1-/- hTDP1 cells, no CPT, ATP luminescence, 48 h; Potency, µM (highest dose often 46.2 µM), for inactives: at the top dose activity change, negative = growth inhibition, hits mostly inhibitors; note: nearly all actives have a fitted effect of over 55% in size
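Growth of hTDP1-complemented DT40 Tdp1-knockout cells is measured by ATP luminescence after at least 48 hr compound exposure at 37 °C, with DMSO substituting for the 20 nM CPT used in the parallel screen.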
HT1080 IDH1KD tx: toxicity to HT-1080 IDH1 knockdown cells (counter line); HT-1080 IDH1 knockdown viability, ATP luminescence, 48 h; 360,000 compounds, 2% hits; Potency, µM (titrated, usually from 46.1 µM), for inactives: at the highest dose activity, negative = toxicity, hits mostly cytotoxic; AID 686971;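 note: 0% = DMSO wells and -100% = cell-free medium wells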
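Knockdown cells (IDH1KD HT-1080) received compounds 2 h after plating at 750 cells/well and were kept 48 h at 37 °C in 5% FBS RPMI. A CellTiter-Glo luminescence read gave % activity for curve fitting.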
KB-3-1 cytotox: kills parental KB-3-1 adenocarcinoma cells. KB-3-1 viability, CellTiter-Glo ATP luminescence, 72 h. AID 1347075. 400,000 compounds, 1.4% hits. Potency, µM (titrated, usually from 46.1 µM), usual class: cytotoxic; note: nearly all actives have a fitted effect of over 60% in size
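Parental KB-3-1 viability, qHTS format: 72 h compound exposure, 37 °C; CellTiter-Glo; media-only wells and DMSO plates as controls; concentration-effect fits on corrected data.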
HT1080NT lethal: kills 2HG-producing HT-1080-NT fibrosarcoma cells; Potency, µM (highest dose often 46.1 µM), for inactives: at the highest dose activity, negative = less viability, most hits filed as cytotoxic; HT-1080-NT fibrosarcoma viability, CellTiter-Glo ATP luminescence, 48 h; AID 686970; 360,000 compounds, 1.6% hits;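 note: NT is the 2HG producing partner of a matched IDH1 knockdown line; 0% = DMSO-treated cells and -100% = media-only wells without cells; nearly all actives have a fitted effect of over 55% in size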
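Luminescent CellTiter-Glo readout after 48 hours of compound exposure at 37 degrees C defined viability of HT-1080-NT cells. Activity was normalized to DMSO wells and cell-free media wells; concentration-response curves were fitted and assigned curve classes.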
DT40 TDP1 CPT: DT40-hTDP1 cell growth loss with CPT; Potency, µM (highest dose often 46.2 µM), for the others: top-dose activity change, negative = growth inhibition, usual class: inhibitors; chicken DT40 Tdp1-/-;hTDP1 cells + 20 nM CPT, ATP luminescence, 48 h; 420,000 compounds, 12% hits; note: nearly all actives have a fitted effect of over 55% in size
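Chicken DT40 Tdp1-/- cells stably complemented with human TDP1 were seeded at 400 cells/well in medium containing 20 nM camptothecin, exposed to pin-transferred compounds, and grown at 37 °C for at least 48 hr. Viability was read as ATP luminescence.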
KB-V1 MDR tox: kills drug-selected multidrug resistant KB-V1 cells | KB-V1 MDR cells viability, CellTiter-Glo, 72 h | Potency, µM (doses to about 46.1 µM), most hits filed as cytotoxic | 400,000 compounds, 3.4% hits; note: nearly all actives have a fitted effect of over 60% in size
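Drug-selected KB-V1 cells, grown in DMEM lacking phenol red with 10% FBS, receive compound titrations; after three days at 37 degrees C, surviving cell ATP is quantified by CellTiter-Glo luminescence and responses normalized and curve-fitted.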
Starred values were filed as active, the others as inactive; i = inactive; u = inconclusive; x = no result shown. Calls come from the whole dose curve; as a rule, active = well fitted curve in the direction sought with a large enough effect; inconclusive = small, poorly fitted or top-dose-only effect, or another doubt; inactive = no such curve, though single readings can be large; an effect the other way counts as inactive or inconclusive. Unless noted, % is set by controls: 0 for no effect and ±100 for the full control effect; potency is the fitted concentration of half-maximal effect.

SMILES	DT40 TDP1 no CPT	HT1080 IDH1KD tx	KB-3-1 cytotox	HT1080NT lethal	DT40 TDP1 CPT	KB-V1 MDR tox
CCCCCCn1c(CN2CCN(C(=O)OCC)CC2)nc2c1c(=O)n(C)c(=O)n2C	u	5.5%	i	3.2%	20.6µM*	u
CC(C)C[C@H]1CNC(=S)N1CC1CCN(CCCC2CCCCC2)CC1	u	-16.1%	i	-17.7%	18.4µM*	i
COc1ccc(C(=O)C[n+]2ccccc2Cl)cc1	u	x	i	x	u	i
CN1OC[C@@H]2CN(C(=O)c3ccco3)[C@H](c3ccc(-c4ccc(C#N)cc4)cc3)C[C@@H]21	u	-10.5%	i	-5.0%	u	u
CC(=O)Nc1cccc(-c2cnc(NC(C)=O)cn2)c1	-18.7%	u	18.4µM*	-10.2%	-23.0%	i
COCCn1c(=O)c(-c2ccccc2)nc2cnc(Oc3ccc(OC)cc3)nc21	-18.8%	x	x	x	u	x
COCCNc1nc(Oc2cccc(F)c2)c2sccc2n1	u	-17.9%	i	-13.1%	-35.1%	i
CCOc1ccc(-c2nnc(Nc3ccc(OC)c(C(=O)N4CCCCC4)c3)c3ccccc23)cc1	16.4µM*	u	u	u	u	u
COc1ccc(N2CCN(CCCNC(=O)C3COc4ccccc4C3)CC2)cc1 (configuration not stated)	16.4µM*	x	i	x	11.6µM*	i
COc1ccccc1CCC(=O)Nc1ccc2c(c1)c(=O)n(C)n2C	-18.5%	16.9%	i	20.1%	u	i
COc1cc(/C=C2/C(=O)N(c3ccc(C)c(C)c3)N=C2C)cc([N+](=O)[O-])c1O	23.2%	0.2%	i	1.7%	-8.6%	i
CCOc1ccc(-n2c(SCC(=O)c3ccccc3)nc3c([nH]c4ccccc43)c2=O)cc1	u	x	i	x	u	i
Cc1cc(C)nc(/N=c2/ssnc2Cl)c1	9.2µM*	-0.7%	i	6.3%	7.31µM*	i
Cc1cccc(C(=O)NCC(=O)OCCOc2ccccc2Cl)c1	2.0%	-0.2%	i	-2.9%	u	i
CN(CCNC(=O)c1c[nH]c2c1ccc1ccccc12)CCNC(=O)c1c[nH]c2c1ccc1ccccc12	u	u	u	u	23.1µM*	u
Cc1ccc2c(c1)ncc[n+]2CC(=O)c1ccc(F)cc1	10µM*	x	i	x	10µM*	i
O=C(c1cccc(S(=O)(=O)N2CCOCC2)c1)N(CCc1ccccc1)Cc1ccccc1	u	1.1%	u	-2.0%	u	i
Cc1ccc(-n2nc(C)c(C(=O)Nc3cccc(C(=O)NC4CC4)c3)n2)c(C)c1	8.2µM*	-22.5%	i	-10.4%	11.6µM*	u
COc1cccc(C2=NN(C(=O)c3ccc(C)o3)C(O)(C(F)(F)F)C2)c1 (configuration not stated)	10.3µM*	-26.3%	u	u	u	u
CCNC(=O)c1c(NC(=O)Cc2coc3cc(C)cc(C)c23)sc2c1CCCC2	-26.8%	x	i	x	-17.4%	i
COc1ccc(CCN(Cc2cc3cc(C)c(C)cc3nc2Cl)C(=O)C2CC2)cc1	20.6µM*	8.0%	i	4.9%	25.9µM*	i
C[C@@H]1CN([C@@H](C)CO)S(=O)(=O)c2ccc(Br)cc2O[C@H]1CN(C)C(=O)C1CCOCC1	-2.6%	12.3%	i	11.7%	9.3%	i
COc1ccc(NC(=O)C(C)Sc2nnc3c4c(nc(-c5ccc(OC)cc5)n23)CC(C)(C)OC4)cc1 (configuration not stated)	14.6µM*	-1.1%	i	-2.2%	20.6µM*	i
COc1ccc(CCNc2cc(C)nc3c(-c4ccccc4OC)cnn23)cc1OC	18.4µM*	-22.8%	i	-2.6%	u	i
COc1ccc(C(CCN2CCCCC2)c2c(O)cc(OC)cc2OC)cc1 (configuration not stated)	18.4µM*	-9.9%	i	-0.4%	18.4µM*	i
SMILES	DT40 TDP1 no CPT	HT1080 IDH1KD tx	KB-3-1 cytotox	HT1080NT lethal	DT40 TDP1 CPT	KB-V1 MDR tox
Cc1cccc(C)c1NC(=O)C(=O)NCC(c1ccc2c(c1)OCO2)N1CCOCC1 (configuration not stated)	-4.5%	x	i	x	4.7%	i
Cc1ccc(Cc2c(C)nc3nc(SCC(=O)NCCC(C)C)nn3c2C)cc1	23.1µM*	x	i	x	u	i
O=C1NC(=S)NC1=Cc1ccc2c(c1)CCC2	u	17.9%	i	18.4%	16.4µM*	i
CCn1c(SCC(=O)Nc2ccc(OC)cc2)nc2nc3c(cc2c1=O)CCCC3	23.1µM*	-15.3%	i	-13.2%	u	i
CCOC(=O)/C(N=Nc1sc(C(=O)OC)c(C)c1C(=O)OCC)=C(\O)CCl	14.6µM*	4.3%	i	8.6%	u	u
Cc1ccnc(NC(=O)C2CC(=O)N(Cc3ccccc3)C2)c1 (configuration not stated)	-5.7%	14.8%	u	11.2%	0.0%	i
CC1Cc2c([nH]c(=O)n(-c3ccccc3)c2=O)O1 (configuration not stated)	1.3%	5.0%	i	-0.3%	-3.9%	i
COc1ccc2nc(SCc3nc(N)nc(Nc4ccccc4)n3)[nH]c2c1	16.4µM*	-8.9%	i	-9.8%	u	i
CCOc1ccc(C(=O)Nc2ccc(C(=O)N3CCOCC3)cc2)c(OCC)c1	13µM*	-12.9%	i	8.6%	u	u
COc1ccc2[nH]c(C(=O)N/N=C/c3ccccc3OC)cc2c1	9.2µM*	u	u	u	7.31µM*	i
CCc1ccc(S(=O)(=O)Nc2ccc(-c3ccc4nnc(C)n4n3)cc2)s1	u	-13.9%	i	-14.9%	u	i
C=CCn1c(SCc2nc3cc(C(=O)OC)ccc3c(=O)[nH]2)nc2sc(CC)cc2c1=O	18.4µM*	-1.5%	i	-4.8%	u	5.17µM*
Cc1cc(C(=O)N2CCN(CCc3ccccc3)CC2)no1	1.5%	-0.4%	i	10.8%	4.7%	u
O=C(CCC(=O)N1CCSc2ccccc21)NCc1ccc(Cl)cc1	-19.8%	6.9%	i	10.9%	-24.0%	i
Cc1nc(SCC(=O)N2CCC(Cc3ccccc3)CC2)[nH]c(=O)c1C	23.1µM*	-11.3%	i	1.1%	16.4µM*	i
COc1cc(CNc2ccc3[nH]c(=O)[nH]c3c2)cc(Br)c1OCc1ccccc1F	20.6µM*	u	i	-22.4%	10.3µM*	u
COc1ccc(N2C(=O)CC(Sc3n[nH]c(-c4cccc(C)c4)n3)C2=O)cc1 (configuration not stated)	3.66µM*	u	i	3.6%	0.92µM*	u
